Data reported in PubChem BioAssay (NCATS).
Several values for one entry are separate records, joined by “and”; a condition that tells them apart may be missing. Identical values can stand only once. Results filed as inconclusive are left out. Where a call stands in place of a potency, no number is given. Activity calls are given as the source filed them. Unless noted, calls follow the shape of the dose curve; as a rule, active = well fitted curve in the direction sought with a large enough effect; inconclusive = small, poorly fitted or top-dose-only effect, or another doubt; inactive = no such curve, though single readings can be large; an effect the other way counts as inactive or inconclusive.

Legend:
[1] = P-glycoprotein substrates identified in KB-8-5-11 adenocarcinoma cell line, qHTS therapeutic library screen (AID 1346987); also: nearly all actives have a fitted effect of over 65% in size; also: potency is read from the fitted curve at half-maximal effect
Summary of the method: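 Compounds are pinned in dose-response onto KB-8-5-11 cells (500 cells/well, colchicine-free medium) and left 72 h at 37 degree C. CellTiter-Glo luminescence then yields AC50 values.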

[2] = biological target: N-terminal Xaa-Pro-Lys N-methyltransferase 1 (Homo sapiens) (UniProt Q9BV86); assay: Confirmatory qHTS for Inhibitors of N-terminal methyltransferase 1 (NTMT1): MTaseGlo Assay (AID 1645874); also: potency is read from the fitted curve at half-maximal effect; nearly all actives have a fitted effect of over 65% in size
N-terminal Xaa-Pro-Lys N-methyltransferase 1 (Homo sapiens), sequence (Q9BV86 whole entry, looked up): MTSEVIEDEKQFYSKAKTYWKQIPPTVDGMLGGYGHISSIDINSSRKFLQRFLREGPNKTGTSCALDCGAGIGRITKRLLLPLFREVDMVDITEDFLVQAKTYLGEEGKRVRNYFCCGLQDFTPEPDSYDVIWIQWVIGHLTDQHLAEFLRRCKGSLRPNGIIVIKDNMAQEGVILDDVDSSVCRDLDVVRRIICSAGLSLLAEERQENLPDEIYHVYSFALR
Summary of the method: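 Inhibition was derived from luminescence after SAH-to-ATP conversion, scaled between no-enzyme and DMSO wells, then fitted by 4-parameter Hill. Conditions: 125 nM NTMT1, 100 uM SAM, 1 uM SPKRIA, 30 min RT.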

[3] = biological target: Catechol O-methyltransferase (Homo sapiens) (UniProt P21964); assay: Confirmatory Screen for Target Class Profiling of Small Molecule Inhibitors of Methyltransferases (AID 1745852; calls by dose curve; also: potency is read from the fitted curve at half-maximal effect); settings: MTase-Glo luminescence, SAH detection, recombinant enzyme; measured here: COMT max response; stronger effect = lower value
Catechol O-methyltransferase (Homo sapiens), sequence (P21964 whole entry, looked up): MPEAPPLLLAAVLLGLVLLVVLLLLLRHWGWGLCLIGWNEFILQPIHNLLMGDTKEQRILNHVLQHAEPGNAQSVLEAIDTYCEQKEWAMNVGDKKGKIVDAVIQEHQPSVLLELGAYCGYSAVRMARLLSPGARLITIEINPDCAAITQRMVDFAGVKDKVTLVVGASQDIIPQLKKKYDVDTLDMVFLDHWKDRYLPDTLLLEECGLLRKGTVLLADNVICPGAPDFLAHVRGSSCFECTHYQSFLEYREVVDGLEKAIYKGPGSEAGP

[4] = biological target: Guanidinoacetate N-methyltransferase (Homo sapiens) (UniProt Q14353); assay: as above; settings: activity change, negative = inhibition: at 57.3 µM (top of the series) unless noted
[5] = biological target: Nicotinamide N-methyltransferase (Homo sapiens) (UniProt P40261); assay: as above; settings: MTase-Glo luminescence, SAH detection, recombinant enzyme; measured here: NNMT max response; stronger effect = lower value
Nicotinamide N-methyltransferase (Homo sapiens), sequence (P40261 whole entry, looked up): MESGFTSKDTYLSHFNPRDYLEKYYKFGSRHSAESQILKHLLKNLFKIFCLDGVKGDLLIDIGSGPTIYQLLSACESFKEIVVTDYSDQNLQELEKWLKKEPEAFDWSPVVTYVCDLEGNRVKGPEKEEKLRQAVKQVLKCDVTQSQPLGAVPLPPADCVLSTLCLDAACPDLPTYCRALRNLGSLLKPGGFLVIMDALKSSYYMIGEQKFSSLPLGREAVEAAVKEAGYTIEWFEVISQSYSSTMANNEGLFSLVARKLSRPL

[6] = biological target: Phenylethanolamine N-methyltransferase (Homo sapiens) (UniProt P11086); assay: as above; settings: MTase-Glo luminescence, SAH detection, recombinant enzyme; measured here: PNMT max response; stronger effect = lower value
Phenylethanolamine N-methyltransferase (Homo sapiens), sequence (P11086 whole entry, looked up): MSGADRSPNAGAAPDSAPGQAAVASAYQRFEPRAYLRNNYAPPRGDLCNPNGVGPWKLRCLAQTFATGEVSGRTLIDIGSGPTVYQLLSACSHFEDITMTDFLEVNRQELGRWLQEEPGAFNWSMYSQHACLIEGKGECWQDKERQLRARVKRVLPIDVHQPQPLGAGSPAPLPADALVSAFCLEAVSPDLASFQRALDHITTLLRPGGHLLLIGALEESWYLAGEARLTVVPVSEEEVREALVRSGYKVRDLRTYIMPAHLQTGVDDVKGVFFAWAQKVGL

[7] = biological target: Glutathione peroxidase 1 (Homo sapiens) (UniProt P07203); assay: Primary qHTS Assay for Inhibitors of Recombinant Selenoprotein Glutathione Peroxidase 1 (GPX1) (AID 1845191); also: nearly all actives have a fitted effect of over 65% in size
Glutathione peroxidase 1 (Homo sapiens), sequence (P07203 whole entry, looked up): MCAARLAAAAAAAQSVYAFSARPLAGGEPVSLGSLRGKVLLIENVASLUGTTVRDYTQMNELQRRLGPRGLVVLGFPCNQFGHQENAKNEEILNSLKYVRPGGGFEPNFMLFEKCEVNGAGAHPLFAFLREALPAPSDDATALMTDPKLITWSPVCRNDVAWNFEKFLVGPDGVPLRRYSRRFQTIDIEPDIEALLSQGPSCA
Summary of the method: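 NADPH consumption tracked by fluorescence at 340/450 nm between t=0 and t=15 min, room temperature. Final mix: 10 nM GPX1, 100 nM glutathione reductase, 1 mM GSH, 0.5 mM NADPH, 0.5 mM cumene hydroperoxide, 0.01% BSA; 30 min compound–enzyme preincubation.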

[8] = biological target: Calcium and integrin-binding protein 1 (Homo sapiens) (UniProt Q99828); assay: Primary qHTS for Identification of Calcium Integrin Binding Protein 1 (CIB1) Competitor (AID 1508620);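 also: GST tagged CIB1 binding a fluorescein labelled alphaIIb integrin peptide tracer; top concentration of the series differs between compounds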
Calcium and integrin-binding protein 1 (Homo sapiens), sequence (Q99828 whole entry, looked up): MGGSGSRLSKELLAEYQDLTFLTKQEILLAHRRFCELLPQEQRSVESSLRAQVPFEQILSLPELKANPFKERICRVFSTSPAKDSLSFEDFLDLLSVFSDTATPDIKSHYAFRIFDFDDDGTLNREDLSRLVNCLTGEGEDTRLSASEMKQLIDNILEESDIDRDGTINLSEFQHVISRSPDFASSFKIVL
Summary of the method: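 CIB1-GST (1 uM final) and compound incubated 15 min at room temperature before adding FITC-alphaIIb peptide tracer (100 nM final). Competition for binding read by fluorescence polarization (ex 480, em 540) after another 15 min at room temperature.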

[9] = Primary qHTS for inhibitors of nuclear receptor binding SET domain protein 2 (NSD2) in an isogenic RCH-ACV NSD2 p.E1099K mutant (9B) (AID 1645876); also: nearly all actives have a fitted effect of over 70% in size; also: potency is read from the fitted curve at half-maximal effect
[10] = Primary qHTS for inhibitors of nuclear receptor binding SET domain protein 2 (NSD2) in an RCH-ACV wild type WT cells (2C) (AID 1645877); also: nearly all actives have a fitted effect of over 70% in size; also: potency is read from the fitted curve at half-maximal effect
[11] = tested on: Zika virus NS2B-NS3 protease; assay: Primary screen GU AMC qHTS for Zika virus inhibitors (AID 1347154); also: nearly all actives have a fitted effect of over 70% in size
Summary of the method: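 Fluorogenic AMC-substrate cleavage by noncovalent NS2B-NS3 protease complex (25 nM, pH 8.0 Tris buffer with Tween 20) followed for 15 minutes at room temperature (~20% conversion). Percent inhibition from ex340/em450 signal change, fitted by 4-parameter Hill equation.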

[12] = P-glycoprotein substrates identified in KB-3-1 adenocarcinoma cell line, qHTS therapeutic library screen (AID 1346986); also: nearly all actives have a fitted effect of over 60% in size
Summary of the method: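 Viability read by CellTiter-Glo after 72 h compound exposure in dose-response of KB-3-1 and KB-8-5-11 (P-gp-high) cells. Hits needed AC50 < 10 uM, >50% maximum response and curve class -1.1 to -2.4. Cherry-picks retested ± tariquidar, including pcDNA/MDR-19 HEK-293 pair.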

[13] = Primary qHTS for small molecule stabilizers of the endoplasmic reticulum resident proteome: Secreted ER Calcium Modulated Protein (SERCaMP) assay (AID 1508630)
Summary of the method: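 The SH-SY5Y reporter protocol was run at 3 concentrations up to 38.3 uM (primary) or 11 concentrations (follow-up): 16 h compound, 100 nM thapsigargin for 4 h, then extracellular luciferase luminescence.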

[14] = biological target: Cytochrome P450 1A2 (Homo sapiens) (UniProt P05177); assay: p450-cyp1a2 (AID 410; calls by dose curve; also: potency is read from the fitted curve at half-maximal effect)
Cytochrome P450 1A2 (Homo sapiens), sequence (P05177 whole entry, looked up): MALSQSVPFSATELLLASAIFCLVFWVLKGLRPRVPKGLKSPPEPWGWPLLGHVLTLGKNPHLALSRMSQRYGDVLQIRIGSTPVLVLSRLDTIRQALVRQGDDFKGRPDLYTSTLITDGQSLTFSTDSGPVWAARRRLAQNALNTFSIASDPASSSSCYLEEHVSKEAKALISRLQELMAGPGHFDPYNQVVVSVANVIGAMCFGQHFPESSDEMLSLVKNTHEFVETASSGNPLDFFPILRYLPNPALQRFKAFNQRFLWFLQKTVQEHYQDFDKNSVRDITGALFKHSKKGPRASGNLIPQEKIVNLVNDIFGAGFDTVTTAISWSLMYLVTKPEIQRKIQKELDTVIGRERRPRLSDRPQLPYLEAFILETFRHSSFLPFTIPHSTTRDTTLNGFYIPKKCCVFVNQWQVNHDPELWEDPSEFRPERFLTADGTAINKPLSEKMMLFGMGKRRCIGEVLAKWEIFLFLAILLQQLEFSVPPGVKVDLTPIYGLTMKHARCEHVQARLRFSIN
Summary of the method: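 Luminescent demethylation readout: Luciferin-ME (100uM, equal to Km) turned over by 20nM CYP1A2 for 60 min at room temperature after NADPH regeneration addition, following 10 min compound preincubation. Normalization used 57 uM furafylline as full inhibition.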

[15] = biological target: Glucocorticoid receptor (Homo sapiens) (UniProt P04150); assay: GR-GFP Redistribution (AID 450;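 active = compounds whose dose series gives a full or clear partial fitted curve of increased nuclear translocation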; also: potency is read from the fitted curve at half-maximal effect); settings: U2OS GR-GFP nuclear translocation, laser cytometry, 2 h
Glucocorticoid receptor (Homo sapiens), sequence (P04150 whole entry, looked up, the tested form may be a part): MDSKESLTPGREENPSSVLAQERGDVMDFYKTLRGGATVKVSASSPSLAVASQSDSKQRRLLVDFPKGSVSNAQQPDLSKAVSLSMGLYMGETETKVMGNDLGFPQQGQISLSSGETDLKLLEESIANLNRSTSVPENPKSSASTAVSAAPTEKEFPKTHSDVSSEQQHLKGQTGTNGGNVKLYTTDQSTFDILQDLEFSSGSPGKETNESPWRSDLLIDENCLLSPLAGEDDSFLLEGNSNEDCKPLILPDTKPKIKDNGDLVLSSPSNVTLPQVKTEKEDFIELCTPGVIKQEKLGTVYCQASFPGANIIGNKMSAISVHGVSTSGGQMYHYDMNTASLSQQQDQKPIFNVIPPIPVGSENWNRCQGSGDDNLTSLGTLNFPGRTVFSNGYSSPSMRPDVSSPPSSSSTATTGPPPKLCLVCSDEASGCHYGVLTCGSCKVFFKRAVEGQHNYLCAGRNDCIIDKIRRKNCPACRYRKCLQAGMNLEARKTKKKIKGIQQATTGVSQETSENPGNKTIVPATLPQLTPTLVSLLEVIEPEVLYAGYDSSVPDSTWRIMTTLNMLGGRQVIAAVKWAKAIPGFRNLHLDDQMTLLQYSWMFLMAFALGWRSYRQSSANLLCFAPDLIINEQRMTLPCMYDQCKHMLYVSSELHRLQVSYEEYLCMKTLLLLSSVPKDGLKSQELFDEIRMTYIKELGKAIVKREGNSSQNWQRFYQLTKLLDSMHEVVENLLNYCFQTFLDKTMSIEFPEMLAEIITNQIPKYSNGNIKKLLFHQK

[16] = biological target: Glucocorticoid receptor (Homo sapiens) (UniProt P04150); assay: GR-EFC Redistribution (AID 451; calls by dose curve; also: potency is read from the fitted curve at half-maximal effect); settings: CHO-K1 GR-EFC translocation, beta-gal luminescence, 2 h
Summary of the method: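 Translocation of GR-ED fusion to nuclear EA restores b-gal, read by luminescence after 1 h room-temperature detection. Engineered CHO-K1 biosensor cells, 1,000/well, exposed 2 h at 37 C to titrations up to 46 uM final.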

[17] = biological target: Mitogen-activated protein kinase 10 (Mus musculus) (UniProt Q61831); assay: JNK3 AlphaScreen Assay (AID 530; active = well fitted curve in either direction with a large enough effect, not every such curve was filed as active;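 also: kinase came from lysate of stimulated human HepG2 cells; signal reports phosphorylation of biotinylated GST-cJun 1-79 at Ser73 with 10 µM ATP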)
Summary of the method: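 qHTS titrations with 15 min compound pre-incubation before adding ATP (10 uM final). Read-out: AlphaScreen of Ser73-phosphorylated biotin-GST-cJun using HepG2 lysate JNK3 activated by IL-1β and TNFα.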

[18] = biological target: 3',5'-cyclic-AMP phosphodiesterase 4B (Homo sapiens) (UniProt Q07343); assay: qHTS Assay for Inhibitors of PDE-IV (AID 607; active = well fitted activation curve with a large enough effect in the main read-out, with a control signal flat, not every such curve was filed as active)
3',5'-cyclic-AMP phosphodiesterase 4B (Homo sapiens), sequence (Q07343 whole entry, looked up): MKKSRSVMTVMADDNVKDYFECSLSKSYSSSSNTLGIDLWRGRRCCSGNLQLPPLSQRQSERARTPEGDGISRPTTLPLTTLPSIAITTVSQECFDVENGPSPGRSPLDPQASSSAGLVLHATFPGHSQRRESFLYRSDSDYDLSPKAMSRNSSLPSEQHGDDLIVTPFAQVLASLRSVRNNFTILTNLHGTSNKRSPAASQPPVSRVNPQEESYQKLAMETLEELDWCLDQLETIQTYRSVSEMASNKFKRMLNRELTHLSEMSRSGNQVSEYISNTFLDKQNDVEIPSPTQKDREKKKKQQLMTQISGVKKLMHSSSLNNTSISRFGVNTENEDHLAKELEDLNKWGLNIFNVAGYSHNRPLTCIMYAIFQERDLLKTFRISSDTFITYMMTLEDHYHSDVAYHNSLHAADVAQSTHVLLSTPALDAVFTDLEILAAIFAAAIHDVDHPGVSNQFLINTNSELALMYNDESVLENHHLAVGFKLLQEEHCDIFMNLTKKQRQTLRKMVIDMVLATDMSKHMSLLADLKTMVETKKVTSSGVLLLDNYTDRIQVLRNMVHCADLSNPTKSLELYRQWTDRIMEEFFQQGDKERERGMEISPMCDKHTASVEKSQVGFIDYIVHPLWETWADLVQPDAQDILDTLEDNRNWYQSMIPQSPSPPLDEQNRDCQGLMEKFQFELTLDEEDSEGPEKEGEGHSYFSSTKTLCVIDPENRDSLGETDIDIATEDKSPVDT
Summary of the method: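 HEK293 ACTOne cells with CNG channel (1000/well), endogenous PDE4; membrane potential dye, compounds up to 22.9 uM final. Fluorescence Ex 535/Em 590; RO 20-1724 (100 uM final) as reference.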

[19] = biological target: Cytochrome P450 2C9 (Homo sapiens) (UniProt P11712); assay: qHTS Assay for Inhibitors and Substrates of Cytochrome P450 2C9 (AID 883); also: potency is read from the fitted curve at half-maximal effect; nearly all actives have a fitted effect of over 60% in size
Summary of the method: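 Inhibition of CYP2C9 is scored as loss of luminescence, with 57uM sulphaphenazole defining 100% inhibition. Substrate Luciferin-H is used at 100uM, equal to its KM; enzyme at 10nM in 25mM KPO4, 60 min at 37C with NADPH regeneration.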

[20] = biological target: Cytochrome P450 3A4 (Homo sapiens) (UniProt P08684); assay: qHTS Assay for Activators of Cytochrome P450 3A4 (AID 885); also: nearly all actives have a fitted effect of over 65% in size
Cytochrome P450 3A4 (Homo sapiens), sequence (P08684 whole entry, looked up): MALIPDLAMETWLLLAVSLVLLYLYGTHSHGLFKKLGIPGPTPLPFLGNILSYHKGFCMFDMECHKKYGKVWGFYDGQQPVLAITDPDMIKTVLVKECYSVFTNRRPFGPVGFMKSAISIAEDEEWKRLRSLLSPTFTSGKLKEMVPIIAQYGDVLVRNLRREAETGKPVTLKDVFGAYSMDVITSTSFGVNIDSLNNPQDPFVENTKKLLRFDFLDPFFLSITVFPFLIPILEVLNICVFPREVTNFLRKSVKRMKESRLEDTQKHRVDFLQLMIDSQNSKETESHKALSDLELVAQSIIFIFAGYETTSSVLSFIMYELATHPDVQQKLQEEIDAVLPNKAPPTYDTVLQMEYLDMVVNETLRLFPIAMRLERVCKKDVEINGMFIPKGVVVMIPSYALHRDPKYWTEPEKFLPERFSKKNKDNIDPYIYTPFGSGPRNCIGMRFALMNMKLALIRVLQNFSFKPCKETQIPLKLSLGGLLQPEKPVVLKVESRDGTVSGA
Summary of the method: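 Human CYP3A4 dealkylates Luciferin-PPXE to luciferin, which luciferase detection converts to light. Substrate was at its KM (25uM), buffer 200mM KPO4, reaction 60 min at RT.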

[21] = biological target: Cytochrome P450 2C19 (Homo sapiens) (UniProt P33261); assay: qHTS Assay for Inhibitors and Substrates of Cytochrome P450 2C19 (AID 899); also: potency is read from the fitted curve at half-maximal effect; nearly all actives have a fitted effect of over 60% in size
Cytochrome P450 2C19 (Homo sapiens), sequence (P33261 whole entry, looked up): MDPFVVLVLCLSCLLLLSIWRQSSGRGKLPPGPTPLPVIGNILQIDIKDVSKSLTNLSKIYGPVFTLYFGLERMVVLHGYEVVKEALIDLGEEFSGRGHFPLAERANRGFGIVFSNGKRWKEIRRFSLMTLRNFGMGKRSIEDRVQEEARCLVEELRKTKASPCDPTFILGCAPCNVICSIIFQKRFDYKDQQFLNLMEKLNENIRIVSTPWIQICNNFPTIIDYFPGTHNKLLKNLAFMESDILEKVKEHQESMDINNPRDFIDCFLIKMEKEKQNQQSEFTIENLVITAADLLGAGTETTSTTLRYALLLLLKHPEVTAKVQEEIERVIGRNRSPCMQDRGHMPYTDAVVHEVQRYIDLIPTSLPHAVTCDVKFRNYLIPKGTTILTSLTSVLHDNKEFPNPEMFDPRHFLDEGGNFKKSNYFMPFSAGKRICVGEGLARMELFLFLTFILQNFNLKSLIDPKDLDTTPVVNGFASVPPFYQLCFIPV
Summary of the method: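 5nM enzyme + 10uM Luciferin-H EGE (=KM), 50mM KPO4; cpd pin-transferred, 10 min 37C; NADPH regen, 60 min 37C; stopped w/ luciferin detection reagent, 20 min; luminescence. Normalized to 57uM ketoconazole (AC100).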

[22] = biological target: DNA dC->dU-editing enzyme APOBEC-3G (Homo sapiens) (UniProt Q9HC16); assay: qHTS for inhibitors of Vif-A3G interactions: Validation (AID 588379)
DNA dC->dU-editing enzyme APOBEC-3G (Homo sapiens), sequence (Q9HC16 whole entry, looked up): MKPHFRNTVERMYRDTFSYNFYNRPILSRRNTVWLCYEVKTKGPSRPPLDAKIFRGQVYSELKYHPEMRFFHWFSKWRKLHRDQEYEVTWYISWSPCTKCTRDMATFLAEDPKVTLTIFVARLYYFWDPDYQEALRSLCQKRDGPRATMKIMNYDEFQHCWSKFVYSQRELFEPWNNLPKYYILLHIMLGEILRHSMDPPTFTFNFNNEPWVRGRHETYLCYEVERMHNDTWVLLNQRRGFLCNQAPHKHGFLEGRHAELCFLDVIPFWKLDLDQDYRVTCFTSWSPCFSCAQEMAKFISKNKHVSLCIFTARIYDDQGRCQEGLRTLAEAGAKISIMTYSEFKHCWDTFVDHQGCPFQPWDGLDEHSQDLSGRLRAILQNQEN
Summary of the method: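 Yellow fluorescence (Ex 488, Em 500-530) of Vif-coexpressing HeLa A3G-eYFP cells, scanned by Acumen cytometer, reports blocked A3G degradation. Cells plated at 700/well overnight at 37 deg C before compound addition, then a further overnight compound incubation at 37 deg C.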

Compound: CN(C)c1ccc(Nc2c3ccc(NC(=O)CCN4CCCC4)cc3nc3cc(NC(=O)CCN4CCCC4)ccc23)cc1
- Potency [1]: inactive
- Potency [2]: 6.49 µM (active)
- activity [3]: -13%
- Potency [4]: 24.1 µM (active)
- activity [5]: -39.2%
- activity [6]: -14.2%
- Potency [7]: inactive

Compound: O=C1CCCC2=C1C1(CCSCC1)N=C(Nc1nc3ccccc3o1)N2
- Potency [1]: inactive
- outcome [8]: inactive
- Potency [9]: inactive
- Potency [10]: inactive
- Potency [7]: inactive

Compound: CCn1c(=O)c2cc(C(N)=O)c(N)nc2n(C2CC2)c1=O
- Potency [1]: inactive
- Potency [9]: inactive

Compound: O=C1NC(=O)c2cc(Nc3ccc(F)cc3)c(Nc3ccc(F)cc3)cc21
- Potency [1]: 14.6 µM (active)
- Potency [11]: inactive
- Potency [7]: inactive

Compound: CSc1cc2c(s1)c1cnn(Cc3ccccc3F)c(=O)c1n2C
- Potency [1]: inactive
- Potency [9]: inactive

Compound: CCCCN(CCCC)C(=S)[S-].CCCCN(CCCC)C(=S)[S-].[Zn+2]
- Potency [1]: inactive

Compound: CCCn1cnc2c(NCc3ccc(C)s3)nc(N[C@H](CC)CO)nc21
- Potency [12]: inactive
- Potency [7]: inactive

Compound: Cc1ccc(NS(=O)(=O)c2cc3c(cc2N[C@@H](C)CO)NC(=O)CC3)cc1C
- Potency [1]: inactive
- outcome [8]: inactive

Compound: CCCCCCCCCCCCC/C=C/[C@@H](O)[C@H](CO)N(C)C
- outcome [1]: inactive [at 5.11 µM]
- activity change, negative = inhibition [11]: 11% [at 6.83 µM] (inactive) and 6.76% [at 6.83 µM] (inactive)
- activity change, negative = inhibition [13]: -20.6% [at 3.88 µM] (inactive)
- activity change, negative = viability loss [9]: -1.18% [at 4.96 µM] (inactive)
- activity change, negative = cell killing [10]: 4.48% [at 4.96 µM] (inactive)
- Potency [7]: inactive

Compound: Nc1[nH]nc2nc3ccccc3nc12
- Potency [14]: 0.316 µM (active)
- Potency [15]: > 46 µM (inactive)
- Potency [16]: > 46 µM (inactive)
- Potency [17]: inactive
- Potency [18]: inactive
- Potency [19]: 2 µM (active)
- Potency [20]: inactive
- Potency [21]: 0.631 µM (active)
- Potency [22]: inactive
- Potency [1]: inactive
- Potency [11]: inactive
- Potency [13]: inactive
- Potency [9]: inactive
- Potency [10]: inactive
- Potency [7]: inactive

Compound: CN(C)CCOc1ccc(-c2nc(-c3ccc4c(c3)CC/C4=N/O)c(-c3ccncc3)[nH]2)cc1
- Potency [1]: inactive
- Potency [9]: 3.66 µM (active)
- Potency [10]: 7.31 µM (active)

Compound: Cc1cc(Nc2nc(NC(C)c3ccc(F)cc3)c(C#N)cc2F)n[nH]1 (stereo unspecified)
- Potency [1]: 0.731 µM (active)
- Potency [9]: 0.92 µM (active)
- Potency [10]: 0.731 µM (active)
